Assay results published in PubChem BioAssay (EPA / NIEHS).
Several values for one entry are separate records, joined by “and”; a condition that tells them apart may be missing. Equal entries are not always repeated. Records with an inconclusive call do not appear. More than one record can exist for a structure, and the calls need not agree. Activity calls are given as the source filed them. How the source made its calls, unless noted: active means hit-call score of the fitted dose curve at least 0.9, where 1 is the maximum; inactive means score below 0.9.

Legend:
[1] = ATG_PBREM_CIS: Attagene CIS-FACTORIAL HepG2 Assay for human Phenobarbital-responsive Enhancer Module (PBREM) (AID 2282955); settings: HepG2 PBREM cis-reporter, Attagene multiplexed transcription; actives raise or lower the signal
In short: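 Transfected liver-derived HepG2 cells exposed 24 h; PBREM reporter transcript quantified via RT-PCR and capillary electrophoresis, with activity in either direction referenced to DMSO.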

[2] = biological target: Paired box protein Pax-6 (Homo sapiens) (UniProt P26367); assay: ATG_Pax6_CIS: Attagene CIS-FACTORIAL HepG2 Assay for human Paired Box 6 (PAX6) (AID 2282956); settings: HepG2 CIS-FACTORIAL PAX6 reporter transcription, RNA readout; actives raise or lower the signal
Paired box protein Pax-6 (Homo sapiens), sequence (P26367 whole entry, looked up): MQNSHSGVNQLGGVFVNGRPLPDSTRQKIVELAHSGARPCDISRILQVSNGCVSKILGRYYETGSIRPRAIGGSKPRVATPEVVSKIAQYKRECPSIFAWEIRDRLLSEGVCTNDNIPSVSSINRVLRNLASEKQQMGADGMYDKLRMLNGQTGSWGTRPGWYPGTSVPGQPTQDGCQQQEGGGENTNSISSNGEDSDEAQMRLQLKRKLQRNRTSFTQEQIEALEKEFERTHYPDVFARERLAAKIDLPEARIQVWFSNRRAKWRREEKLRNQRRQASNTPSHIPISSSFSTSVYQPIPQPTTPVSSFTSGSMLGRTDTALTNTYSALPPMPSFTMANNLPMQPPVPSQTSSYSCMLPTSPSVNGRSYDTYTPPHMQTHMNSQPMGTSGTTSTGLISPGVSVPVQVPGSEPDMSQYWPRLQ
In short: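 DMSO-referenced bidirectional fits of reporter mRNA fluorescence; HepG2 with transient cis-promoter MRTUs, 24 h post-dose, RT-PCR plus capillary electrophoresis detection.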

[3] = ATG_PXRE_CIS: Attagene CIS-FACTORIAL HepG2 Assay for human Pregnane X Receptor Element (PXRE) (AID 2282957); settings: HepG2 Attagene CIS-FACTORIAL PXRE reporter, mRNA; actives raise or lower the signal
In short: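 Endogenous transcription factor activity in HepG2 was gauged through induction of reporter mRNA driven by a cis-regulating promoter element, sampled 24 h post-treatment. Activity was fitted in both directions against DMSO negative control.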

[4] = ATG_PPRE_CIS: Attagene CIS-FACTORIAL HepG2 Assay for human Peroxisome Proliferator-activated Response Element (PPRE) (AID 2282958); settings: HepG2 PPRE cis-element reporter, Attagene transcription factor profiling; actives raise or lower the signal
In short: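 Measured endpoint: PPRE-controlled reporter mRNA, detected by RT-PCR and capillary electrophoresis fluorescence, from transiently transfected HepG2 cells 24 h after dosing. Curves fitted in both directions using DMSO baseline.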

[5] = ATG_RORE_CIS: Attagene CIS-FACTORIAL HepG2 Assay for human RAR-related Orphan Receptor Element (RORE) (AID 2282959); settings: HepG2 Attagene cis-factorial RORE reporter, mRNA; actives raise or lower the signal
In short: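 Transiently transfected HepG2 reporter cells were treated 24 h. Reporter transcripts were detected by RT-PCR and capillary electrophoresis, with bidirectional fitting against DMSO.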

[6] = ATG_Sox_CIS: Attagene CIS-FACTORIAL HepG2 Assay for human SRY-box transcription factor (SOX) (AID 2282960); settings: HepG2 Attagene cis-factorial SOX reporter, mRNA; actives raise or lower the signal
In short: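 Gain- or loss-of-signal endpoint, fitted bidirectionally with DMSO as negative control. Based on reporter mRNA from transfected HepG2 cells harvested 24 h post-treatment and quantified via RT-PCR and capillary electrophoresis.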

[7] = biological target: Transcription factor Sp1 (Homo sapiens) (UniProt P08047); assay: ATG_Sp1_CIS: Attagene CIS-FACTORIAL HepG2 Assay for human Specificity Protein 1 (Sp1) (AID 2282961); settings: HepG2 Sp1 cis-reporter transcription, actives raise or lower the signal
Transcription factor Sp1 (Homo sapiens), sequence (P08047 whole entry, looked up, the tested form may be a part): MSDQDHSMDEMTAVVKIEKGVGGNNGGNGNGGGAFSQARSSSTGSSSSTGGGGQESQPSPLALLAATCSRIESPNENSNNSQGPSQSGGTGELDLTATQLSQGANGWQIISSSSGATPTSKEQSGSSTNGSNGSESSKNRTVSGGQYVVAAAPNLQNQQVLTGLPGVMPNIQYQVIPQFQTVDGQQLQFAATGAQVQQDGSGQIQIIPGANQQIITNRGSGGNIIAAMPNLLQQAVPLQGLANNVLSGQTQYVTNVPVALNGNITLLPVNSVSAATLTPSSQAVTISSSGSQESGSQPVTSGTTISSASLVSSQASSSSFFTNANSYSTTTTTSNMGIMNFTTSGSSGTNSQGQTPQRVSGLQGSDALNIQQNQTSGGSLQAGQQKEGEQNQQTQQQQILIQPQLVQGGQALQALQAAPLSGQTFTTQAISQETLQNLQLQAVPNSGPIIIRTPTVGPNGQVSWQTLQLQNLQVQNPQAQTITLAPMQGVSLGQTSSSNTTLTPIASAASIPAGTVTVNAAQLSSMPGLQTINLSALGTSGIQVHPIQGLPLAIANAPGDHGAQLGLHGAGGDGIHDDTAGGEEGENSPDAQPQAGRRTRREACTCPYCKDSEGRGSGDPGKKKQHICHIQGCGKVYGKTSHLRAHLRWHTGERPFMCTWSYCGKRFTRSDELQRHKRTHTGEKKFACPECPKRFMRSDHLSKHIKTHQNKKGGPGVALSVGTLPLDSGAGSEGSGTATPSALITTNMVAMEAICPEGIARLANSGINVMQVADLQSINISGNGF
In short: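 Endpoint reflects endogenous Sp1 transcriptional activity, not an exogenous fusion protein: HepG2 cells with transfected cis-regulated reporters, 24 h dosing, RT-PCR/capillary electrophoresis mRNA read-out, DMSO-normalised bidirectional fit.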

[8] = ATG_SREBP_CIS: Attagene CIS-FACTORIAL HepG2 Assay for human Sterol Regulatory Element Binding (SREBP) (AID 2282962); settings: HepG2 Attagene cis-factorial SREBP reporter, mRNA; actives raise or lower the signal
In short: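 In this cis-format assay, HepG2 liver cells express reporters controlled by promoter elements responsive to native transcription factors. Exposure lasts 24 h; reporter mRNA fluorescence from capillary electrophoresis gives the signal, fitted bidirectionally against DMSO.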

[9] = biological target: Signal transducer and activator of transcription 3 (Homo sapiens) (UniProt P40763); assay: ATG_STAT3_CIS: Attagene CIS-FACTORIAL HepG2 Assay for human Signal Transducer and Activator of Transcription 3 (STAT3) (AID 2282963); settings: HepG2, Attagene cis-factorial STAT3 reporter transcription; actives raise or lower the signal
Signal transducer and activator of transcription 3 (Homo sapiens), sequence (P40763 whole entry, looked up, the tested form may be a part): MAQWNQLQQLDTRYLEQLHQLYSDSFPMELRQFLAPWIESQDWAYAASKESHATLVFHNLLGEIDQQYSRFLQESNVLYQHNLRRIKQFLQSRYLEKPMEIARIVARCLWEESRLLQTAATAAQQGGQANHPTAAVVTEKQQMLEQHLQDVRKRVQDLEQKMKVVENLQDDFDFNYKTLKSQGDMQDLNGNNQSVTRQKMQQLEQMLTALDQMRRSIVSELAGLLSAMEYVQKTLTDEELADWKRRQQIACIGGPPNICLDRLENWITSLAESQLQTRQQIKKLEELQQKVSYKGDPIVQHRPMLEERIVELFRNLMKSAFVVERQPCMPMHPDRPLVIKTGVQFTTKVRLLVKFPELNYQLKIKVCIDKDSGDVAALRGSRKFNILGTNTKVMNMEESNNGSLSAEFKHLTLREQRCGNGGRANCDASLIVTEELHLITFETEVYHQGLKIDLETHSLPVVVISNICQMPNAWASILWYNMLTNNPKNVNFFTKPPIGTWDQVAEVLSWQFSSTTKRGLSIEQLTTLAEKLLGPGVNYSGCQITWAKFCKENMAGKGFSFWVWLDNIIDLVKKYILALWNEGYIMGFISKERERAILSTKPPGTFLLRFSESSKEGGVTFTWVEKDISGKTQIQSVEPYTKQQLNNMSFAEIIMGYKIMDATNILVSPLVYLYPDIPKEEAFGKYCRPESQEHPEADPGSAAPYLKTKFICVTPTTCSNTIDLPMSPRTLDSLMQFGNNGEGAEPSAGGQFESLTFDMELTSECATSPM
In short: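 Fluorescence intensity of 6-FAM-labelled reporter fragments, separated by capillary electrophoresis after RT-PCR, gave the signal. Cells were HepG2 transfected with cis-element reporter units and treated 24 h; fitting was bidirectional relative to DMSO.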

[10] = ATG_TA_CIS: Attagene CIS-FACTORIAL HepG2 Assay for human TA Basal Promoter (AID 2282964); settings: HepG2 Attagene CIS-factorial TA basal promoter reporter; actives raise or lower the signal
In short: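 Steps: transfect HepG2 with MRTUs; dose 24 h; isolate RNA, DNase-treat, reverse-transcribe; PCR and FAM-label reporter cDNA; digest with HpaI 2h at 37 C; run capillary electrophoresis. Activity fitted both directions against DMSO.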

[11] = ATG_TCF_b_cat_CIS: Attagene CIS-FACTORIAL HepG2 Assay for human T-Cell-Factor with beta-catenin (TCF/b-cat) (AID 2282965); settings: HepG2 TCF/beta-catenin cis-reporter transcription, actives raise or lower the signal
In short: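 Cells of the HepG2 line carry transiently transfected reporter units whose promoters respond to endogenous factors. Twenty-four hours post-dosing, reporter mRNA induction is measured by fluorescent RT-PCR and capillary electrophoresis, with DMSO as baseline.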

[12] = ATG_TAL_CIS: Attagene CIS-FACTORIAL HepG2 Assay for human TAL Basal Promoter (AID 2282966); settings: HepG2 Attagene cis-factorial TAL promoter reporter; actives raise or lower the signal;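 further: background control endpoint measuring basal TAL promoter reporter mRNA not a specific factor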
In short: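 Endogenous transcription-factor activity is sensed in HepG2 cells through transfected cis-promoter reporter constructs. After 24 h dosing, reporter transcripts are quantified by RT-PCR and capillary electrophoresis. Gain or loss of signal is fitted relative to DMSO.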

[13] = ATG_TGFb_CIS: Attagene CIS-FACTORIAL HepG2 Assay for human Transforming Growth Factor (TGF) (AID 2282967); settings: HepG2 Attagene CIS TGFb reporter, mRNA transcription; actives raise or lower the signal
In short: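 Cells were dosed for 24 hours, after which total RNA was reverse-transcribed and reporter sequences amplified, labeled and sized by capillary electrophoresis. Activity was fitted in both directions against DMSO.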

[14] = ATG_VDRE_CIS: Attagene CIS-FACTORIAL HepG2 Assay for human Vitamin D Receptor Element (VDRE) (AID 2282968); settings: HepG2 VDRE cis-reporter transcription, actives raise or lower the signal
In short: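 Compounds were applied for 24 h to HepG2 cells transfected with promoter-regulated reporter units. Total RNA was reverse-transcribed, and reporter amplicons were fluorescently labelled and sized by capillary electrophoresis.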

[15] = biological target: Nuclear receptor subfamily 1 group I member 3 (Homo sapiens) (UniProt Q14994); assay: ATG_CAR_TRANS: Attagene TRANS-FACTORIAL HepG2 Assay for human Constitutive Androstane Receptor (CAR) (AID 2282969; active means hit-call score of the fitted dose curve at least 0.9, where 1 is the maximum;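 further: activators raise reporter mRNA above DMSO so AC50 marks induction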); settings: HepG2 Attagene TRANS-FACTORIAL CAR reporter
Nuclear receptor subfamily 1 group I member 3 (Homo sapiens), sequence (Q14994 whole entry, looked up, the tested form may be a part): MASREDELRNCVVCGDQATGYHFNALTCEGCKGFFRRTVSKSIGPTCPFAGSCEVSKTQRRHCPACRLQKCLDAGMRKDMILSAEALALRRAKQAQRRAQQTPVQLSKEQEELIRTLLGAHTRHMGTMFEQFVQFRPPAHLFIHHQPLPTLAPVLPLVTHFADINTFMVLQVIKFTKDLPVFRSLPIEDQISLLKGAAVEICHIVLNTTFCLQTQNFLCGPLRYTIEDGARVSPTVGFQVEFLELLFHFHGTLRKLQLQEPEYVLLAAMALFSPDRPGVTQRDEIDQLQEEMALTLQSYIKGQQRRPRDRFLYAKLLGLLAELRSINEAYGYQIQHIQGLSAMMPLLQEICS
In short: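 Transiently transfected HepG2, multiplex TRANS reporters (CAR-Gal4 chimera driving GAL4-UAS reporter). 24 h dosing. Readout: reporter transcript by RT-PCR + capillary electrophoresis, fluorescence intensity; positive direction vs DMSO.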

[16] = biological target: Estrogen receptor (Homo sapiens) (UniProt P03372); assay: ATG_ERa_TRANS: Attagene TRANS-FACTORIAL HepG2 Assay for human Estrogen Receptor alpha (ERa) (AID 2282970; active means hit-call score of the fitted dose curve at least 0.9, where 1 is the maximum); settings: HepG2 Attagene TRANS ERa GAL4 reporter, mRNA
Estrogen receptor (Homo sapiens), sequence (P03372 whole entry, looked up, the tested form may be a part): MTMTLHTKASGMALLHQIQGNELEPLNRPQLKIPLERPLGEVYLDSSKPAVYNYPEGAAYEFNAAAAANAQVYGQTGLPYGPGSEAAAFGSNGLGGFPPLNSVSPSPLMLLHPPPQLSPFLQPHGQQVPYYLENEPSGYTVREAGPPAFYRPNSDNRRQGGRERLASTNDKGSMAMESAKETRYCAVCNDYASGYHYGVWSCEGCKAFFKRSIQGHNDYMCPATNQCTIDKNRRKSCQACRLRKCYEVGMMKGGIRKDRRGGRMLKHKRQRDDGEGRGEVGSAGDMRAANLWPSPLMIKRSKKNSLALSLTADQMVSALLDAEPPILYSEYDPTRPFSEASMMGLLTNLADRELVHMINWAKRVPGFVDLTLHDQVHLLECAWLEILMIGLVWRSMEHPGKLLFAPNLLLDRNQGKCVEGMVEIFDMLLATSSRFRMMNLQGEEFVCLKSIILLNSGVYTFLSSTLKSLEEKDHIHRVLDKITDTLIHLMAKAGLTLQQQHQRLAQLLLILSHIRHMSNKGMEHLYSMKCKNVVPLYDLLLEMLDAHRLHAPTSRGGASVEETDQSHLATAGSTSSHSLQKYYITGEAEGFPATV
In short: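 Transfected HepG2 cells carrying GAL4-UAS-driven reporter units were dosed for 24 hours. Total RNA was reverse-transcribed, reporter sequences PCR-amplified, FAM-labelled, HpaI-digested and resolved by capillary electrophoresis. Increases over DMSO control defined activity.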

[17] = biological target: X-box-binding protein 1 (Homo sapiens) (UniProt P17861); assay: ATG_Xbp1_CIS: Attagene CIS-FACTORIAL HepG2 Assay for human X-box Binding Protein 1 (XBP1) (AID 2282972); settings: HepG2 XBP1 cis-element reporter, Attagene multiplex; actives raise or lower the signal
X-box-binding protein 1 (Homo sapiens), sequence (P17861 whole entry, looked up): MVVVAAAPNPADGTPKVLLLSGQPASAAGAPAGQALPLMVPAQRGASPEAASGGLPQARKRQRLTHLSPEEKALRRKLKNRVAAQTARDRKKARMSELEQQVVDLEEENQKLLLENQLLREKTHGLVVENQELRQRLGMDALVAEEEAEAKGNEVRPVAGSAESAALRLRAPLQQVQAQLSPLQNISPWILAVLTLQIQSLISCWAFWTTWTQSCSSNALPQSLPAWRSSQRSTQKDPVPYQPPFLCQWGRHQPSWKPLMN
In short: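 Changes in reporter transcript abundance, read by RT-PCR and capillary electrophoresis, reflect endogenous transcription factor activity. Transfected HepG2 cells received compound for 24 hours; DMSO defined baseline for bidirectional analysis.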

[18] = ATG_M_19_TRANS: Attagene TRANS-FACTORIAL HepG2 Assay for M19 Transcription Factor (Internal Marker) (AID 2282974; active means hit-call score of the fitted dose curve at least 0.9, where 1 is the maximum); settings: HepG2 Attagene TRANS-FACTORIAL M19 internal marker reporter
In short: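 Using RT-PCR and capillary electrophoresis, reporter mRNA from transiently transfected human HepG2 cells was quantified following 24 h exposure; activity was fitted in the positive direction against DMSO.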

[19] = biological target: Steroid hormone receptor ERR1 (Homo sapiens) (UniProt P11474); assay: ATG_ERRa_TRANS: Attagene TRANS-FACTORIAL HepG2 Assay for human Estrogen-Related Receptor alpha (ERRa) (AID 2282971; active means hit-call score of the fitted dose curve at least 0.9, where 1 is the maximum); settings: HepG2 Attagene TRANS reporter, ERRa transactivation
Steroid hormone receptor ERR1 (Homo sapiens), sequence (P11474 whole entry, looked up, the tested form may be a part): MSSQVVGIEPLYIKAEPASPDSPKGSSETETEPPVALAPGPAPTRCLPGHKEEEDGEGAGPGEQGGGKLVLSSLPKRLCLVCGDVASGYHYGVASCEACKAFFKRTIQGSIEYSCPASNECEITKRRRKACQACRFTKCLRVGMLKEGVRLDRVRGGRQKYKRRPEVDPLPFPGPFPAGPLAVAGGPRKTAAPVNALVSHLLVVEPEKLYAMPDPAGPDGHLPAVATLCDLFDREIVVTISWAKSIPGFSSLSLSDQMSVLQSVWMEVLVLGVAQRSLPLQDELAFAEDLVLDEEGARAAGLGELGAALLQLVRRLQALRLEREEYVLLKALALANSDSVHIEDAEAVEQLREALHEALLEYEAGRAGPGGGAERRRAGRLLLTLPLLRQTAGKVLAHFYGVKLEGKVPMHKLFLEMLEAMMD
In short: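 HepG2 cells were transiently transfected with multiple GAL4-UAS reporter units, then dosed with compound for 24 h. Total RNA was reverse-transcribed, reporter cDNA PCR-amplified and fluorescently labelled, and fragments resolved by capillary electrophoresis; induction was compared with DMSO.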

[20] = ATG_Hpa5_TRANS: Attagene TRANS-FACTORIAL HepG2 Assay for human GAL4-Hpa5 Hepatocyte Transcription Factor Basal Promoter (AID 2282975; active means hit-call score of the fitted dose curve at least 0.9, where 1 is the maximum;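 further: hits are increases in reporter mRNA over DMSO baseline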); settings: HepG2 Attagene GAL4-Hpa5 transcription reporter
In short: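 Gain-of-signal versus DMSO is fitted for reporter mRNA quantified by RT-PCR and capillary electrophoresis after 24 h exposure. This endpoint is an internal background marker in transiently transfected HepG2 cells carrying GAL4-UAS reporter units.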

Measured: AC50

CC(=O)S[C@@H]1CC2=CC(=O)CC[C@]2(C)[C@H]2CC[C@@]3(C)[C@@H](CC[C@@]34CCC(=O)O4)[C@H]12
inactive: [1] | [2] | [3] | [4] | [5] | [6] | [7] | [8] | [9] | [10] | [11] | [12] | [13] | [14] | [15] | [16] | [17] | [18]
active: [3] 7.65 µM [middle of 4 runs] | [4] 2.4 µM | [7] 26.3 µM and 4.58 µM | [8] 100 µM | [9] 178 µM | [10] 182 µM | [11] 39.1 µM | [14] 25 µM [middle of 4 runs] | [17] 38.7 µM and 21.9 µM and 4.9 µM

CCC(C)OC(=O)N1CCCCC1CCO (stereo not given)
active: [3] 20.7 µM and 15 µM | [14] 46.5 µM
inactive: [1] | [2] | [4] | [5] | [6] | [7] | [8] | [9] | [10] | [11] | [12] | [13] | [14] | [15] | [17] | [18]

CCOC(=O)C(C)Oc1ccc(Oc2cnc3cc(Cl)ccc3n2)cc1 (stereo not given)
active: [3] 35.1 µM
not listed: [16] | [19] | [20]
inactive: all other assays above

CCCCC(CC)CN1C(=O)C2C3C=CC(C3)C2C1=O (stereo not given)
active: [1] 50 µM | [3] 3.79 µM | [4] 50 µM | [5] 34 µM | [14] 23.8 µM | [16] 50 µM
not listed: [20]
inactive: all other assays above

CCCCOC(=O)[C@@H](C)Oc1ccc(Oc2ccc(C(F)(F)F)cn2)cc1
active: [3] 50 µM
not listed: [19]
inactive: all other assays above

COC(=O)c1ccccc1S(=O)(=O)NC(=O)Nc1nc(OC(F)F)cc(OC(F)F)n1
active: [3] 33.2 µM
not listed: [19] | [20]
inactive: all other assays above

CCOC(=O)c1ccc(O)cc1
inactive: [1] | [2] | [3] | [5] | [6] | [7] | [8] | [9] | [10] | [11] | [12] | [13] | [14] | [15] | [17] | [18]
active: [2] 100 µM | [5] 57.3 µM | [8] 43.7 µM | [14] 42.8 µM | [17] 100 µM

COCCO
active: [3] 24.7 µM
inactive: [1] | [2] | [3] | [4] | [5] | [6] | [7] | [8] | [9] | [10] | [11] | [12] | [13] | [14] | [15] | [17] | [18] | [20]

CN(C)C(=O)Nc1ccc(Cl)c(Cl)c1
active: [3] 11.4 µM and 25.4 µM | [4] 37 µM | [5] 100 µM | [7] 180 µM
inactive: [1] | [2] | [4] | [5] | [6] | [7] | [8] | [9] | [10] | [11] | [12] | [13] | [15] | [16] | [19] | [17] | [18] | [20]

COC(=O)c1cccc(C)c1S(=O)(=O)NC(=O)Nc1nc(OCC(F)(F)F)nc(N(C)C)n1
active: [3] 34.5 µM
inactive: all other assays above

OB(O)O
active: [3] 81.3 µM
inactive: all other assays above

CCN(Cc1c(F)cccc1Cl)c1c([N+](=O)[O-])cc(C(F)(F)F)cc1[N+](=O)[O-]
active: [1] 7.72 µM | [2] 7.64 µM | [3] 1.26 µM | [14] 1.87 µM | [16] 3.08 µM
inactive: all other assays above
